# Laboratory results published in the supplement of paper PMC11732987, “Enantioselective OTUD7B fragment discovery through chemoproteomics screening and high-throughput optimisation” (Communications Chemistry, 2025).
# Unmarked numbers belong to inactive results.
# Tests used:
# Experiment in all cases: log2 ratio of Biotin-Ahx-Ub-VS probe labelling (fragment/DMSO); higher = less target engagement (more negative = stronger competition), active = hit call of the paper (q ≤ 0.05, log2 ratio ≤ -1)
# Details in all cases: compound concentration: 200 uM; treatment time: 3 h
# USP9X = USP9X (UniProt Q93008)
# Summary of the method: (§1)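 In triplicate, 495 µg of HEK293T lysate per sample was incubated with fragment at 200 µM or vehicle for 3 h. Biotin-Ahx-Ub-VS was then added to 0.5 µM final for 1 h, and labelled DUBs were captured with NeutrAvidin, digested with LysC and trypsin, and measured by diaPASEF LC-MS/MS. Data are average log2 fragment/vehicle ratios by unpaired t-test from global-median-normalised Spectronaut label-free quantities, restricted to proteins with ≥2 unique peptides.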
# UniProt O00487 = molecular target: UniProt O00487
# Summary of the method: as §1
# UniProt O00507 = molecular target: UniProt O00507
# Summary of the method: as §1
# UniProt P51784 = molecular target: UniProt P51784
# Summary of the method: as §1
# UniProt Q5T2D3 = molecular target: T1, UniProt Q5T2D3
# T1 sequence (whole entry): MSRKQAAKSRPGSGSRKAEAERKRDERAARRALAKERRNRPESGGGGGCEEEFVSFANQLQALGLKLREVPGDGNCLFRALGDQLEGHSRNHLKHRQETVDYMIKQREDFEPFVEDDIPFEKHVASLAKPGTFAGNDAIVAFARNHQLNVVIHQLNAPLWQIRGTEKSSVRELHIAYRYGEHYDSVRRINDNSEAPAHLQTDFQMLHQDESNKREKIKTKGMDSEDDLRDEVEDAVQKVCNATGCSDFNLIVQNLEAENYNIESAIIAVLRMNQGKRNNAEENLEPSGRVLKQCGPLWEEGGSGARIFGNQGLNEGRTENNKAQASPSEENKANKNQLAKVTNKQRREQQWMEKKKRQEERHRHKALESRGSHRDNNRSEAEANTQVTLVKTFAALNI
# Summary of the method: as §1
# UniProt Q8TE49 = molecular target: T2, UniProt Q8TE49
# T2 sequence (whole entry): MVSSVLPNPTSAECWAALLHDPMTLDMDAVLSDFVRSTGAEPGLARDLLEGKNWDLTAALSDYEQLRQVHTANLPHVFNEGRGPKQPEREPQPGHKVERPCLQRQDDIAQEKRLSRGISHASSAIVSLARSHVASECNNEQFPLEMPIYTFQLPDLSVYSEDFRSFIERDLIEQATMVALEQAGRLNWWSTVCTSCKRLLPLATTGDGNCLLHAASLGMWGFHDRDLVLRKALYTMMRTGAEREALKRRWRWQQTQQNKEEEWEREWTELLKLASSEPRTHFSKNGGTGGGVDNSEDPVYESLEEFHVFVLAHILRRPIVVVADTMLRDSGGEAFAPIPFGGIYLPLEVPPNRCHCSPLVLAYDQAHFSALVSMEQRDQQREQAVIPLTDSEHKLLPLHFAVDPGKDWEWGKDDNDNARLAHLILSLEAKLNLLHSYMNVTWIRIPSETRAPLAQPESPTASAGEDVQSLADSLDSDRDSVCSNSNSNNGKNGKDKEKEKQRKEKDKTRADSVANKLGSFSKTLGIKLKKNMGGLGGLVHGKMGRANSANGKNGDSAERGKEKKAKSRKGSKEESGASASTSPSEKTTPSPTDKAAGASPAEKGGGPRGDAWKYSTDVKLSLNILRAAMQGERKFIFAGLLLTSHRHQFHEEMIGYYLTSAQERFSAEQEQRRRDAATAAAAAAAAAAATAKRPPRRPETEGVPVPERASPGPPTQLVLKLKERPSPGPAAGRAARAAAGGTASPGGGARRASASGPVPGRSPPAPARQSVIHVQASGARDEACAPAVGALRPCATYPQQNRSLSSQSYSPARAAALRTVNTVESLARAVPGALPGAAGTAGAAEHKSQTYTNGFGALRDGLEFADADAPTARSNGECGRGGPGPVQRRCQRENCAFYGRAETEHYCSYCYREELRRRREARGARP
# Summary of the method: as §1
# UniProt Q9P2H5 = molecular target: T3, UniProt Q9P2H5
# T3 sequence (whole entry): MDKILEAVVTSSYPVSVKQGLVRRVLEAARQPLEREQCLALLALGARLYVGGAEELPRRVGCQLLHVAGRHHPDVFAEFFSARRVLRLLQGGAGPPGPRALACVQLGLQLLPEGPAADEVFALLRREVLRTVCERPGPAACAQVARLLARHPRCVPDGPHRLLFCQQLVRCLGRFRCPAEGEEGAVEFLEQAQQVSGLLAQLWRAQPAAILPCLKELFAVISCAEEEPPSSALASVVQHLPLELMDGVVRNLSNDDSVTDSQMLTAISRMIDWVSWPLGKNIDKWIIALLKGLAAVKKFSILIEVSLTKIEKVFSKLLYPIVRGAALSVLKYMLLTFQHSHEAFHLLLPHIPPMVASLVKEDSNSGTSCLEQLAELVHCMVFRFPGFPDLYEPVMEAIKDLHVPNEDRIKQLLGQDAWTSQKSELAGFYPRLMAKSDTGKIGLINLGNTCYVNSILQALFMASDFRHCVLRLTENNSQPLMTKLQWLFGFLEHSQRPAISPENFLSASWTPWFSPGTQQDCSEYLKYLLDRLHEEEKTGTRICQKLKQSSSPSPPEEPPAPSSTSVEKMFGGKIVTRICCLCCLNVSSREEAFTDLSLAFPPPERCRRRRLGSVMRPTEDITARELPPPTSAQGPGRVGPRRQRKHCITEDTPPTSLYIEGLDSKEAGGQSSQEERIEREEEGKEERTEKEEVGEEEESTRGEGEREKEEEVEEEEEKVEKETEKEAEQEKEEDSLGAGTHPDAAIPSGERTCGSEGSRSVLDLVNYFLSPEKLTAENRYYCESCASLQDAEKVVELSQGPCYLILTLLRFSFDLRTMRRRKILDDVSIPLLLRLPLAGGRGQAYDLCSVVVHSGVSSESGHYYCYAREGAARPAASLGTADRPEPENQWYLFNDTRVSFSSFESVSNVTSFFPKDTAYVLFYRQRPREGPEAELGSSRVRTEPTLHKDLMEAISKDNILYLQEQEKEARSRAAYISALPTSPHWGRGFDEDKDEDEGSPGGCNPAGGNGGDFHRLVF
# Summary of the method: as §1
# UniProt Q9UGI0 = molecular target: T4, UniProt Q9UGI0
# T4 sequence (whole entry): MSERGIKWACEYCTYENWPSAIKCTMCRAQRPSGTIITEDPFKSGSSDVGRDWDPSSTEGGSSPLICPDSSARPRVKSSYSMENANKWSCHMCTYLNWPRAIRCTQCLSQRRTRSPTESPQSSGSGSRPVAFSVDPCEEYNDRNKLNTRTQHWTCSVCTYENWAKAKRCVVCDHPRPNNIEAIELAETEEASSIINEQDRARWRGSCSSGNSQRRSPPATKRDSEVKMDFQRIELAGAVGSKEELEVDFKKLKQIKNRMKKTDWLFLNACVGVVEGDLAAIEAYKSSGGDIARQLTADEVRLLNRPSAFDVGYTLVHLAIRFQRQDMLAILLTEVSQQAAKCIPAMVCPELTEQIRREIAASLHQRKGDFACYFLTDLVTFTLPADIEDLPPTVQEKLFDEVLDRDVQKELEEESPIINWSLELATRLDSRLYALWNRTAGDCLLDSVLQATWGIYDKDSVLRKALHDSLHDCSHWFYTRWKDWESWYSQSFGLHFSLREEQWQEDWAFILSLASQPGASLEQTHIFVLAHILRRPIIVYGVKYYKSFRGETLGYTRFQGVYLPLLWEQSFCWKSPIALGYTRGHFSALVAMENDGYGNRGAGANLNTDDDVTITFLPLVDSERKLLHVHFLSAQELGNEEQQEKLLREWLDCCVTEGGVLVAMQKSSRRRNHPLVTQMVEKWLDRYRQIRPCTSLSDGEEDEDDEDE
# Summary of the method: as §1
# YOD1 = molecular target: T5, YOD1 (UniProt Q5VVQ6)
# T5 sequence (whole entry): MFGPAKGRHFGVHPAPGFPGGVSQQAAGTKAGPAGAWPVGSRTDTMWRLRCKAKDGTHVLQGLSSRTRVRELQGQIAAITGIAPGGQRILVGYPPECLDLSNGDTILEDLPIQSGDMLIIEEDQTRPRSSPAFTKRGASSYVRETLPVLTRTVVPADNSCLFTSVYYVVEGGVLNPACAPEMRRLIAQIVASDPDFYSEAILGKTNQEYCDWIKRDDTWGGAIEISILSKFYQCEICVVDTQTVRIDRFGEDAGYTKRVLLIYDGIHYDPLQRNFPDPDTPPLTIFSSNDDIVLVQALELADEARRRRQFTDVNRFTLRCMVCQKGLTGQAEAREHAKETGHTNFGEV
# Summary of the method: as §1
# UniProt P51784, sequence (P51784 whole entry): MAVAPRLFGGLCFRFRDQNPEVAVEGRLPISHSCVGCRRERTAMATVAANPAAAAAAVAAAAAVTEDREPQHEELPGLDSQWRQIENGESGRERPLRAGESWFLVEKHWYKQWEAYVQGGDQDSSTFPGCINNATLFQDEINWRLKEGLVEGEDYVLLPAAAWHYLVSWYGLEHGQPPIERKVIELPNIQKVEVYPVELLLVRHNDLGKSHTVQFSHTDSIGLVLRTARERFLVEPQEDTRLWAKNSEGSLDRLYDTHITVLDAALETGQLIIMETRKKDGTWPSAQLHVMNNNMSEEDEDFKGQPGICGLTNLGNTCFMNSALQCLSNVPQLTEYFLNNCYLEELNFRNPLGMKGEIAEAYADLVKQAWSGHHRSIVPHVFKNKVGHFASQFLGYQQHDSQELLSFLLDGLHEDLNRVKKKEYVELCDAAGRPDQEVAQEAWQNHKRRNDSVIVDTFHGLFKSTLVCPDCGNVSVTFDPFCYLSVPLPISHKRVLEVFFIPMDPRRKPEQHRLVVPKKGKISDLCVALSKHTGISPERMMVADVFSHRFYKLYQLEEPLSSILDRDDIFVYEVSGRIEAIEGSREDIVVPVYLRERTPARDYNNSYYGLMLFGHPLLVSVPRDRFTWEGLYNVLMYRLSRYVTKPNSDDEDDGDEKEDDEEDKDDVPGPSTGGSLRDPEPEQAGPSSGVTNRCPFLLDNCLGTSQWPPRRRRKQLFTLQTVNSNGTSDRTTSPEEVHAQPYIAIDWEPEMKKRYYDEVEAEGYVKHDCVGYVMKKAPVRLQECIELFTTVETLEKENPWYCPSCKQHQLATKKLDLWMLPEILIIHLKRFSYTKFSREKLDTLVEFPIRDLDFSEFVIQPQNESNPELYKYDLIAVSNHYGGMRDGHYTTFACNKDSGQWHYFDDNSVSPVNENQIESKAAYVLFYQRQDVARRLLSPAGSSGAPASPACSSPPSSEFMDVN
# UniProt O00507, sequence (O00507 whole entry): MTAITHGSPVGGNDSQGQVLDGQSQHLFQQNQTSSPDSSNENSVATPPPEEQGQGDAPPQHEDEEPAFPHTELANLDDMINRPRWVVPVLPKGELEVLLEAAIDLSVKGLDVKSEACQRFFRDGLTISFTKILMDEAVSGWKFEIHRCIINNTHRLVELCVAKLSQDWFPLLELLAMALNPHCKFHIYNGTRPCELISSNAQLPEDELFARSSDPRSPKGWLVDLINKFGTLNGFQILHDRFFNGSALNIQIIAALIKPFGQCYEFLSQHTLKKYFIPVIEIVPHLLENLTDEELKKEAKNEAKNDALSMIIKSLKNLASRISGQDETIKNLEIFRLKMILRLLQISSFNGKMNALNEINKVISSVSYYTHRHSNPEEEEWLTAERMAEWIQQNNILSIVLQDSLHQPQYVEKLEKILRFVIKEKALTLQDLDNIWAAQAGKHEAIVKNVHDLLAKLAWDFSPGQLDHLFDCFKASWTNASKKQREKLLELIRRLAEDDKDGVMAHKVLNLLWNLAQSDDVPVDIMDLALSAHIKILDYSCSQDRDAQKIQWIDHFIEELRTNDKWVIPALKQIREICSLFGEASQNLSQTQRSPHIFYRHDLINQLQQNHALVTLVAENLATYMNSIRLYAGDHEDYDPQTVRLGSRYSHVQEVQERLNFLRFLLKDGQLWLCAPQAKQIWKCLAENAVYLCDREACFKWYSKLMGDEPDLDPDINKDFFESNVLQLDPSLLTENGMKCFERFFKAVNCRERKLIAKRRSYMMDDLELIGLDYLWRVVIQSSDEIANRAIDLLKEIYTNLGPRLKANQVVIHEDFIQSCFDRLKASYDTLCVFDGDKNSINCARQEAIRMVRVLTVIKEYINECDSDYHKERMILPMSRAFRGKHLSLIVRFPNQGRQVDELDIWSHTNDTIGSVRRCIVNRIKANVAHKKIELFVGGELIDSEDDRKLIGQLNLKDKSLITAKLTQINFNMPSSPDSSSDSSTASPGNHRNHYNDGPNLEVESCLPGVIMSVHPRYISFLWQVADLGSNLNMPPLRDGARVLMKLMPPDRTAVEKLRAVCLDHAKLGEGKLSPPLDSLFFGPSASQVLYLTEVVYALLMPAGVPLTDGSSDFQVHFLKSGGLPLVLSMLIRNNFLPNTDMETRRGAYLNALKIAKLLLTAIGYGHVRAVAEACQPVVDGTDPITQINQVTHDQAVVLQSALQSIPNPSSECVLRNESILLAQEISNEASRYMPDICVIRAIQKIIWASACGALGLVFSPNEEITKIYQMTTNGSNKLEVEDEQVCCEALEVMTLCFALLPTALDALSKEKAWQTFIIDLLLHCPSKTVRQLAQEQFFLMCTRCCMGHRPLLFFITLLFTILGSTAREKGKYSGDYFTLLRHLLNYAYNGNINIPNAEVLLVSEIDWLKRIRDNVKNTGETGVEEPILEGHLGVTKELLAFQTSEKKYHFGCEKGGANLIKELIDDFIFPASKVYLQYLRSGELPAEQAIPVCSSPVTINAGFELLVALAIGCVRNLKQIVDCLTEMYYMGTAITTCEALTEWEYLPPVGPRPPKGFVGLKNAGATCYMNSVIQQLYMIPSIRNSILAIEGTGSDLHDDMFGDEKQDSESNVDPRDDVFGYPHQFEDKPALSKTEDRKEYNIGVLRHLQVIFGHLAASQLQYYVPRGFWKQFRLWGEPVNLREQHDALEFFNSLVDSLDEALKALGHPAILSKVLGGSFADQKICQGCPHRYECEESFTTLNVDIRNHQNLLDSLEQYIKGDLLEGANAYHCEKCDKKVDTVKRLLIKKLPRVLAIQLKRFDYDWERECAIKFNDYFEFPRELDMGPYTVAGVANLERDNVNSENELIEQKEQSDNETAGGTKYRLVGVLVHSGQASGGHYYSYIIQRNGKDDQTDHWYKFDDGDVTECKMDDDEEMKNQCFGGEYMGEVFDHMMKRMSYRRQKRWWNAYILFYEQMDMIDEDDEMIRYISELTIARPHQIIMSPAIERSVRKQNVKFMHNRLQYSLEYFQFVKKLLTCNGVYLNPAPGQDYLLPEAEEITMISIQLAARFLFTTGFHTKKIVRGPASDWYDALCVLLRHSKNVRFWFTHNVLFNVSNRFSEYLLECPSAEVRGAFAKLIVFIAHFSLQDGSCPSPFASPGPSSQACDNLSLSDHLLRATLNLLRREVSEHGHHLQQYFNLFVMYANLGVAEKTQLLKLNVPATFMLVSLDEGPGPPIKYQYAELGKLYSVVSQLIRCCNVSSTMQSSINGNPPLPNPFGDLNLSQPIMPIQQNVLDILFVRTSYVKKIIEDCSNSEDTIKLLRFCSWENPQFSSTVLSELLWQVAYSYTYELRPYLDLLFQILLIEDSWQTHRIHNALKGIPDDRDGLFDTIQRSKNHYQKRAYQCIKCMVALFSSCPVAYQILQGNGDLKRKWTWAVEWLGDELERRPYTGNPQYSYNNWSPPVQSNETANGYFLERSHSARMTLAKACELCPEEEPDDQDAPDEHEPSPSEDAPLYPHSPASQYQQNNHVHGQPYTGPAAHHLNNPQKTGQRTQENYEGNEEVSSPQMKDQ
# UniProt O00487, sequence (O00487 whole entry): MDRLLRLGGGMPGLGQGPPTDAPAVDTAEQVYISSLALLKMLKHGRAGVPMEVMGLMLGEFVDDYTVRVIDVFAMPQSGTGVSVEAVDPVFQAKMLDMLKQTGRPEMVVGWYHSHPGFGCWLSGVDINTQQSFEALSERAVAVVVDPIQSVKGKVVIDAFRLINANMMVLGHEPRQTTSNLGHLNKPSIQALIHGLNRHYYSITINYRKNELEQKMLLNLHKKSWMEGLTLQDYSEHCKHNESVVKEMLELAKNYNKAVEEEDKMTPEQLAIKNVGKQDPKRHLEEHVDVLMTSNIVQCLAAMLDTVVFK
structure (smiles),measurement,setting,value
CCCn1nccc1NC(=O)CCl,log2 ratio of Biotin-Ahx-Ub-VS probe labelling,USP9X,-0.239
same,log2 ratio of Biotin-Ahx-Ub-VS probe labelling,UniProt O00487,-0.102
same,log2 ratio of Biotin-Ahx-Ub-VS probe labelling,UniProt O00507,-0.381
same,log2 ratio of Biotin-Ahx-Ub-VS probe labelling,UniProt P51784,-0.0768
same,log2 ratio of Biotin-Ahx-Ub-VS probe labelling,UniProt Q5T2D3,-0.0284
same,log2 ratio of Biotin-Ahx-Ub-VS probe labelling,UniProt Q8TE49,-1.02 (active)
same,log2 ratio of Biotin-Ahx-Ub-VS probe labelling,UniProt Q9P2H5,-0.452
same,log2 ratio of Biotin-Ahx-Ub-VS probe labelling,UniProt Q9UGI0,-0.251
same,log2 ratio of Biotin-Ahx-Ub-VS probe labelling,YOD1,-0.159
